Experimental data reported in PubChem BioAssay AID720517 (National Center for Advancing Translational Sciences (NCATS), 2013).
Inconclusive results are not listed. Where a call stands in place of a potency, no number is given. The source made the active and inactive calls. Calls come from the whole dose curve; as a rule, active = well fitted activation curve with a large enough effect; inconclusive = small, poorly fitted or top-dose-only effect; inactive = flat fitted curve, though single readings scatter.

assay: qHTS for Inhibitors of Cell Surface uPA Generation: FP59 Counterscreen for Cherry-picked Compounds; details: FP59 anthrax toxin cytotoxicity counterscreen, cells; series mostly up to 115 µM

SMILES | Potency
Cn1c(C2CCCCC2)nc2cc(N)ccc21 | inactive
CCS(=O)c1scc(-c2ccc(Cl)cc2)c1C#N (centres undefined) | inactive
CCOC(=O)C1=C(C)N(Cc2ccccc2)C(=O)NC1c1ccc(OC)cc1 (centres undefined) | inactive
CCN(C1CCS(=O)(=O)C1)S(=O)(=O)c1ccc2ccccc2c1 (centres undefined) | inactive
Cc1ccc2cccc(OCCCOc3ccccc3CO)c2n1 | inactive
COC(/C=C/Nc1ccc(Cl)cc1)=C(C#N)C#N | inactive
COc1ccccc1N=Nc1c(C)[nH]n(-c2ccccc2)c1=O | inactive
Cc1cc(C)n2nc(CNS(=O)(=O)c3ccc(F)c(C)c3)nc2n1 | inactive
CC1CCCN(C(=O)c2ccc(CNc3c(N4CCCCC4)c(=O)c3=O)cc2)C1 (centres undefined) | inactive
COc1ccccc1NS(=O)(=O)c1cc(NC(=O)CCc2nc3ccccc3c(=O)[nH]2)ccc1C | inactive
COc1ccc(N(CN2C(=O)c3ccccc3C2=O)C(=O)C(C)C)cc1 | inactive
CN1CCN(c2ccc(S(=O)(=O)N3CCOCC3)cc2NC(=O)CSCc2ccccc2)CC1 | inactive
CCOc1cc(S(=O)(=O)NC2CC(C)(C)NC(C)(C)C2)ccc1Cl | inactive
Cc1[nH]c2ccccc2c1C(=O)C(C)OC(=O)c1ccccc1NCCO (centres undefined) | inactive
COc1ccc(-c2cccc(-c3cc(=O)oc4cc(OC)c(OC)c(OC)c34)c2)cc1 | inactive
O=C(NNC(=O)C1CC(c2cccs2)=NO1)Nc1ccccc1 (centres undefined) | inactive
CCN(C(=O)c1c(C)noc1C)c1c(N)n(Cc2ccccc2)c(=O)[nH]c1=O | inactive
CN(CC(=O)N(C)CC(=O)Nc1c(Cl)cccc1Cl)Cc1ccccc1F | inactive
COc1cccc(NC(=S)NCc2ccc3c(c2)cc(C)n3C)c1 | inactive
O=S(=O)(NCCc1ccccc1F)c1cccc(S(=O)(=O)N2CCOCC2)c1 | inactive

SMILES | Potency
O=C(Cc1ccccc1)Nc1ccc(NC(=O)c2ccccc2)c(Cl)c1 | inactive
O=C1c2ccccc2[C@@H]2C[C@H](NC34CC5CC(CC(C5)C3)C4)[C@@H](O)CCN12 | inactive
CCOC(=O)C1CCCN(CC(=O)Nc2ccc(C(=O)Nc3ccccc3OC)cc2)C1 (centres undefined) | inactive
O=c1[nH]c2c(s1)C(c1ccc(O)cc1)C1C3CCC(C3)C1S2 (centres undefined) | inactive
O=C(C1=C[C@H](c2ccccc2)C[C@H](OCCCCO)O1)N1CCN(Cc2ccc3c(c2)OCO3)CC1 | inactive
Cc1cc(C)c(NC(=O)Cn2nnc(C(=O)NCc3ccc4c(c3)OCO4)c2N)c(C)c1 | inactive
C[N+]1(CC(O)c2ccccc2)CCCCCC1 (centres undefined) | inactive
O=C(CN1CCOC1=O)N1CCCC(Nc2ccc(F)c(F)c2)C1 (centres undefined) | inactive
O=C(NCCCn1ccnc1)C(=O)NCC(c1cccnc1)N1CCN(c2ccc(F)cc2)CC1 (centres undefined) | inactive
CCc1ccc(S(=O)(=O)NCCc2cn3cccc(C)c3n2)s1 | inactive
COc1cc(/C=N/NC(=O)c2ccncc2)ccc1O | inactive
C[C@H]1CN([C@@H](C)CO)C(=O)c2cccc(NC(=O)c3cnccn3)c2O[C@@H]1CN(C)S(=O)(=O)c1ccc(F)cc1 | inactive
CCOc1ccc(N(CC(=O)Nc2ccc(CC)cc2)S(=O)(=O)c2c(C)[nH]c(=O)[nH]c2=O)cc1 | inactive
CCOCCCn1c(SCC(=O)Nc2oc(C)c3c(C)n[nH]c(=O)c23)nc2ccccc2c1=O | inactive
CCOC(=O)[C@H]1[C@H]2COc3ccc(Br)cc3[C@@H]2N2C(=O)c3c(C)cc(C)cc3NC(=O)[C@@]12C | inactive
COCCN(C(=O)CSc1nnc(-c2ccncc2)n1C)c1c(N)n(CC(C)C)c(=O)[nH]c1=O | inactive
O=C(NCCN1CCOCC1)c1ccccc1Cl | inactive
O=C(NC1CCCCC1)C(c1ccco1)N(C(=O)c1csnn1)c1cccc(Cl)c1 (centres undefined) | inactive
O=C(NC(=O)c1ccccc1)Nc1cccc(S(=O)(=O)N2CCCCC2)c1 | inactive
